Results filed as inconclusive are left out. Activity calls are given as the source filed them. The call rests on the fitted dose curve; in most records, active means well fitted curve in the direction sought with a large enough effect; inconclusive means small, poorly fitted or top-dose-only effect, or another doubt; inactive means no such curve, though single readings can be large; an effect the other way counts as inactive or inconclusive.
How the values were obtained:
[1] = target: Arylsulfatase A (Homo sapiens) (UniProt P15289); assay: qHTS screen for enhancers of Arylsulfatase A (ASA1): LOPAC Validation Assay (AID 720538)
In short: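 MLD patient fibroblasts (SV40, ASA-I179S), 1536-well; adhere 6 hrs; cpd 48h, 37 degree C, 5% CO2; pNCS 0.5mM final in lysis buffer, 14h RT; stop 1N NaOH final; fluor. Ex525/Em598.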

[2] = qHTS for compounds that reverse cellular toxicity of Amyloid beta (A-beta) peptide in yeast: LOPAC Validation Assay (AID 720559);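 further: plate controls were DMSO for no effect and equimolar ferric chloride plus clioquinol rescue for full effect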
In short: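 Medium dispensed, compounds pinned, A-beta yeast suspension added; plates held at 30 C for 48 hr; absorbance measured at 600 nm to gauge growth; values scaled between DMSO and FeCl3/clioquinol (equimolar) controls.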

[3] = qHTS for Activators of Parkin Expression: LOPAC Validation Assay (NLuc Reporter) (AID 720572)
In short: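 Parkin promoter-driven FLuc/NLuc neuronal reporter cells; 24 h plating, 7-pt dose response, 24 h at 37 C/5% CO2; FLuc then NanoLuc reagent, 10 min each, luminescence; DMSO/positive control normalized.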

[4] = qHTS for Activators of Parkin Expression: LOPAC Validation Assay (FLuc Reporter) (AID 720573)
In short: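 Cells seeded, 24 h; compounds pinned, 7-pt dose response; 24 h at 37 C/5% CO2; volume reduced; FLuc reagent 10 min RT; luminescence read. Normalization: DMSO = 0, positive control = 100%.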

[5] = target: T1, Hexokinase-4 (Homo sapiens) + Glucokinase regulatory protein (Homo sapiens) (UniProt P35557+Q14397); assay: qHTS assay for inhibitors of recombinant human GCK-GKRP interaction: Diaphorase-coupled assay (AID 743205)
In short: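 25 mM Hepes pH 7.6, 5 mM glucose, 0.4 mM ATP, 4 U/ml G6PDH; 10 nM each GST-GCK/FLAG-GKRP. Kinetic fluorescence read, 1/min × 30 min. Normalized: DMSO ± enzyme = max/min.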

[6] = target: T1, Hexokinase-4 (Homo sapiens) + Glucokinase regulatory protein (Homo sapiens); assay: qHTS assay for inhibitors of recombinant human GCK-GKRP interaction: ADP-Glo assay (AID 743206);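 further: plate controls were DMSO plus enzyme for no effect and no enzyme for full effect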
In short: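 GST-GCK and FLAG-GKRP (15 nM each in the dispensed mix, with 2 uM S6P) react with 0.4 mM ATP and 5 mM glucose (final) in Hepes pH 7.6 for 60 min at room temperature. ADP is measured by ADP-Glo luminescence.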

[7] = qHTS Assay for Identifying Gametocytocidal Compounds (AID 743244); further: potency means the concentration at half of the fitted maximal effect;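 on max response: on the % scale 0 is the no-effect control and ±100 the full control effect; actives lower the fluorescent signal which means gametocytes are killed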; conditions: P. falciparum 3D7 stage III-V gametocytes, alamarBlue, 72 h; max response: active compounds read low
In short: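 Compounds are pinned into medium, gametocytes (stage III–V, 3D7, 20,000 cells/well) added, and plates held 72 h at 37 °C in 5% CO2. AlamarBlue follows for 24 h before fluorescence reading.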

[8] = target: T1, Hexokinase-4 (Homo sapiens) + Glucokinase regulatory protein (Homo sapiens); assay: qHTS assay for inhibitors of recombinant human GCK-GKRP interaction: HTRF assay (AID 743207);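 further: 0% = DMSO with GCK present and -100% = DMSO wells lacking GCK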
In short: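 5 nM GST-GCK + 5 nM FLAG-GKRP + 2 uM S6P, pH 7.1 buffer (25 mM Hepes, 2 mM MgCl2, 25 mM KCl, 1 mM DTT, Tween/BSA); pin-transferred cpd; anti-FLAG XL665/anti-GST K; 60 min RT; HTRF.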

Arylsulfatase A (Homo sapiens), sequence (P15289 whole entry, looked up): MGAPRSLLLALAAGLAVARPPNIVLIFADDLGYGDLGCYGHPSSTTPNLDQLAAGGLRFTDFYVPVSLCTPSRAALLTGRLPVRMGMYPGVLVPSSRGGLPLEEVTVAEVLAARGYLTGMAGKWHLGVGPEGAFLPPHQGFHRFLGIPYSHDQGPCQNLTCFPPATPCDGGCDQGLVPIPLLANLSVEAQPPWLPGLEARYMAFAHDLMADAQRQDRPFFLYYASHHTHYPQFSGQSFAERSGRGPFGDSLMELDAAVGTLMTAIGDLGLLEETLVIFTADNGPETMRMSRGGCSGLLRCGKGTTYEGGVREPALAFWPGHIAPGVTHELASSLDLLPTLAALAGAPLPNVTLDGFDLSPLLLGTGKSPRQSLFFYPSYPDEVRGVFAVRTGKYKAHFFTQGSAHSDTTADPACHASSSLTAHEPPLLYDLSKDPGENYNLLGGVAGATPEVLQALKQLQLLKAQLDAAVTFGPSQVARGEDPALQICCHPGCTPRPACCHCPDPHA
T1 sequence (P35557 whole entry, looked up): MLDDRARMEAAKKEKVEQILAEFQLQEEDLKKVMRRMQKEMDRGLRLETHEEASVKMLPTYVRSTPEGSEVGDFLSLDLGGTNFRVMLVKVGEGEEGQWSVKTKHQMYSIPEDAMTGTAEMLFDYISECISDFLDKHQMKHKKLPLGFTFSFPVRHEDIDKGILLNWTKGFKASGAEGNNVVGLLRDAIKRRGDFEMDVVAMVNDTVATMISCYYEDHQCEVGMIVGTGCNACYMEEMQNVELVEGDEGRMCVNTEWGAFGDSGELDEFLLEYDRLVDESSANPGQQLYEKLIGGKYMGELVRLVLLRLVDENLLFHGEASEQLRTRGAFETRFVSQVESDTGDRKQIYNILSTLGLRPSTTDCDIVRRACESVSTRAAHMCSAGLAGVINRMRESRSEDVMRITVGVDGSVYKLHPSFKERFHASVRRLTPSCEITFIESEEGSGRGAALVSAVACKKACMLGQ
T1 sequence (Q14397 whole entry, looked up): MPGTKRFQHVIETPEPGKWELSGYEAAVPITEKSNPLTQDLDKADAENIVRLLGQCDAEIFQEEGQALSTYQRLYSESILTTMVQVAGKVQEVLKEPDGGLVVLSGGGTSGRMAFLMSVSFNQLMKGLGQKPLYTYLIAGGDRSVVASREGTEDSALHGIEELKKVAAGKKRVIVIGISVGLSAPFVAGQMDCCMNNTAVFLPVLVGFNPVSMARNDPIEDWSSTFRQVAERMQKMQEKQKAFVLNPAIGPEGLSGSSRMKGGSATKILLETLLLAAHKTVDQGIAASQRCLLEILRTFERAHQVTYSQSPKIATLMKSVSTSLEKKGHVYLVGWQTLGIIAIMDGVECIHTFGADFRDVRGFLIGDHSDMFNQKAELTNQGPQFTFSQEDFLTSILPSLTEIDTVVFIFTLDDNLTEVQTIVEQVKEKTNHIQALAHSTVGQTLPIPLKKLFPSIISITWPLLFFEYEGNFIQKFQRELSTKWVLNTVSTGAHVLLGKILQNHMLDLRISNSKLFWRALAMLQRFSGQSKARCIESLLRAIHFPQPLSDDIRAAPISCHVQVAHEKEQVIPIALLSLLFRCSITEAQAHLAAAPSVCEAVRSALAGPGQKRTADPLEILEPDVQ

CC1CCN(CC[C@H]2CCCN2S(=O)(=O)c2cccc(O)c2)CC1
inactive: Potency [1] | outcome [2] | Potency [3] | Potency [4] | Potency [5] | Potency [6] | max response [7] 10.9%

N[C@@H](CCCC(=O)O)C(=O)O
inactive: Potency [1] | outcome [2] | Potency [3] | Potency [4] | Potency [5] | Potency [8] | max response [7] 28.3%

COc1ccc(CCN(C)CCc2ccc(OC)c(OC)c2)cc1OC
inactive: Potency [1] | outcome [2] | Potency [3] | Potency [4] | Potency [5] | Potency [6] | max response [7] 12.4%

CNCCNS(=O)(=O)c1cccc2cnccc12
inactive: Potency [1] | outcome [2] | Potency [3] | Potency [4] | Potency [5] | Potency [8] | max response [7] 18.9%

NC(=O)c1cc[n+](CC2=C(C(=O)O)N3C(=O)[C@@H](NC(=O)[C@@H](c4ccccc4)S(=O)(=O)[O-])[C@H]3SC2)cc1
inactive: Potency [1] | outcome [2] | Potency [3] | Potency [4] | Potency [5] | Potency [6] | max response [7] 7.28%

O=c1onc2cnc3ccccc3n12
inactive: Potency [1] | outcome [2] | Potency [3] | Potency [4] | Potency [5] | Potency [8]

CN(CC[C@@H](Oc1ccc(C(F)(F)F)cc1)c1ccccc1)CC(=O)O
inactive: Potency [1] | outcome [2] | Potency [3] | Potency [4] | Potency [5] | Potency [6] | max response [7] 25.4%

CCCCCCN(CCCCCC)C(=O)Cc1c(-c2ccc(F)cc2)[nH]c2ccccc12
inactive: Potency [1] | outcome [2] | Potency [3] | Potency [4] | Potency [5] | Potency [8] | max response [7] 19.7%

CCCCCCCCCCCCCCC[C@H](O)[C@H](N)CO
inactive: Potency [1] | outcome [2] | Potency [3] | Potency [4] | Potency [5] | Potency [8]

Nc1ncnc2c1nc(Br)n2C1OC2COP(=O)(O)O[C@@H]2C1O (some centres not stated)
inactive: Potency [1] | outcome [2] | Potency [3] | Potency [4] | Potency [5] | Potency [8] | max response [7] 31.4%

CC(=O)NCCc1c[nH]c2ccc(O)cc12
inactive: Potency [1] | outcome [2] | Potency [3] | Potency [4] | Potency [5] | Potency [6] | max response [7] 28.4%

CNCCc1cnc(CCC(c2ccccc2)c2ccccc2)[nH]1
inactive: Potency [1] | outcome [2] | Potency [3] | Potency [4] | Potency [5] | Potency [8]
active: Potency [7] 1260 nM

COc1ccccc1N1CCN(CCN(C(=O)c2ccc(F)cc2)c2ccccn2)CC1
inactive: Potency [1] | outcome [2] | Potency [3] | Potency [4] | Potency [5] | Potency [6] | Potency [8] | max response [7] 23.7%

C[C@@H](NCCc1ccc(O)cc1)[C@@H](O)c1ccc(O)cc1
inactive: Potency [1] | outcome [2] | Potency [3] | Potency [4] | Potency [5] | Potency [8] | max response [7] 2.62%

CC(C)(C)c1cc(/C=C(\C#N)C(N)=S)cc(C(C)(C)C)c1O
inactive: Potency [1] | outcome [2] | Potency [3] | Potency [4] | Potency [5] | Potency [8] | max response [7] 6.59%

CCCOC(=O)c1c(-c2ccccc2)nc(CC)c(C(=O)SCC)c1CCC
inactive: Potency [1] | outcome [2] | Potency [3] | Potency [4] | Potency [5] | Potency [6] | max response [7] 9.8%

COCc1nc2c([nH]1)c(=O)n(C)c(=O)n2CC(C)C
inactive: Potency [1] | outcome [2] | Potency [3] | Potency [4] | Potency [5] | Potency [6] | max response [7] 28.7%

CCCn1c(=O)c(C)cn2nc(N)nc12
inactive: Potency [1] | outcome [2] | Potency [3] | Potency [4] | Potency [5] | Potency [6] | max response [7] -2.34%

O=[N+]([O-])c1cccc2c(Br)[nH]nc12
inactive: Potency [1] | outcome [2] | Potency [3] | Potency [4] | Potency [5] | Potency [6] | max response [7] -25.7%

CC(C)NC[C@H](O)COc1ccc(CC(N)=O)cc1
inactive: Potency [1] | outcome [2] | Potency [3] | Potency [4] | Potency [5] | Potency [6] | Potency [8] | max response [7] 5.76%

Cn1c(=O)c2[nH]c(C3CCCC3)nc2n(C)c1=O
inactive: Potency [1] | outcome [2] | Potency [3] | Potency [4] | Potency [5] | Potency [6] | max response [7] 9.69%

CC(=O)O[C@H]1Cc2ccccc2N(C(N)=O)c2ccccc21
inactive: Potency [1] | outcome [2] | Potency [3] | Potency [4] | Potency [5] | Potency [8] | max response [7] 18.2%

Oc1ccc(Cn2cc[nH]c2=S)cc1
inactive: Potency [1] | outcome [2] | Potency [3] | Potency [4] | Potency [5] | Potency [8] | max response [7] 24%

O=C(O)[C@H]1NCCC[C@H]1C(=O)O
inactive: Potency [1] | outcome [2] | Potency [3] | Potency [4] | Potency [5] | Potency [6] | max response [7] 8.68%

O=C(O)C1CN(CCCP(=O)(O)O)CCN1 (configuration not stated)
inactive: Potency [1] | outcome [2] | Potency [3] | Potency [4] | Potency [5] | Potency [6] | max response [7] -7.29%

CC(N)=O
inactive: Potency [1] | outcome [2] | Potency [3] | Potency [4] | Potency [5] | Potency [8] | max response [7] 12.7%

From PubChem BioAssay (NCATS)
